Source: PubChem BioAssay
The entries come from a sample that favours hits as a whole.
TTR transcr act = activators of transthyretin transcription; SH-SY5Y TTR promoter Gaussia luciferase, luminescence; 100% = recombinant luciferase protein wells; activation, % at 16.7 µM; actives 1.3% (n = 92,000);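 active = activation above the mean of all tested compounds plus 3 SD, cut at about 9.5% in these data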;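 also: cells exposed to compounds for one day before reading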
TTR inh HuH7 = counter-screen for TTR activators: TTR transcription inhibitors in HuH7 cells. HuH7 TTR promoter-Gaussia luciferase reporter, luminescence. inhibition, % at 16.7 µM. shares compounds with TTR transcr act. actives 4% (n = 1,100);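 active = average inhibition above the solvent-only control wells' mean plus 3 SD, cut at about 15% in these data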;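 also: inhibitors lower well luminescence so higher value means more inhibition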
TTR act confirm = human TTR transcription activation, confirmation; shares compounds with TTR transcr act; SHSY5Y TTR promoter Gaussia luciferase, luminescence; 100% = purified Lucia enzyme wells, no cells; activation, % at 16.7 µM; 1,100 tested, under 10 active; AID 1117280;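 active = mean activation above a set limit taken from the earlier primary screen, cut at about 11% in these data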
Each line names hits and unclear results; the compound was inactive in the other large screens (follow-up assays come after a bar, where shown).

CCOc1ccc(NC(=S)Nc2ccccc2C2CC2)cc1	none
C[C@H](O)[C@@H]1C(=O)N2CCc3ccc(-c4cccc(F)c4)cc3[C@@H]2C[C@@H]1N(C)S(=O)(=O)c1ccccc1	none
O=C1[C@H]2[C@@H](c3ccc(F)cc3)N3C(=O)N(c4cccc(Br)c4)C(=O)[C@@]3(Cc3ccccc3)[C@H]2C(=O)N1C1CCCCC1	none
Cc1ccc2nc(SCC(=O)NC3CC3)[nH]c2c1	none
Cc1ccc(CN2CCCCC(NC(=O)c3ccc(N(C)C)cc3)C2=O)cc1 (stereo not drawn)	none
CCCCCCCOC(=O)C1=C(C)Nc2ncnn2C1c1cccs1 (stereo not drawn)	none
COc1cccc(C(=O)Nc2ccccc2C(=O)N2CCCC2)c1	none
O=C(NC1CCCCC1)c1cc(-c2ccc(F)cc2)on1	none
CN(Cc1cccc(Cl)c1)C(=O)C1CSC2(C)CCC(=O)N12 (stereo not drawn)	none
Cc1ccc(-c2cc(C(=O)NC3CCCC3)no2)cc1	none
Cc1ccc(C(=O)NCCOc2cccc3cccnc23)cc1Cl	none
Cc1ccc(C(=O)N/C(=C/c2ccco2)C(=O)NC2CCS(=O)(=O)C2)cc1 (stereo not drawn)	none
COc1cccc2cc3c(=O)n(-c4ccccc4)nc-3oc12	none
COc1ccc(CSc2nncn2C)cc1F	none
O=C(NCc1ccccn1)[C@@H]1CCCN1C(=O)[C@@H]1CCCN1C(=O)c1cccs1	none
Clc1cccc(Cl)c1CNCCCSc1ncccn1	none
CCN(CC)C(=O)c1sc(NC(=O)c2cccc([N+](=O)[O-])c2)c(C#N)c1C	none
CN(C)c1ccc(NC(=O)CSc2nnc(-c3cnccn3)n2C)cc1	none
COc1cc(C(=O)N(C)C2CCCN(Cc3ccccc3F)C2)cc(OC)c1OC (stereo not drawn)	none
COc1ccc(/C=N\NC(=O)CCc2c(C)n[nH]c2C)c(OC)c1OC	none
CN1C(=O)C(O)(CC(=O)c2cccs2)c2ccccc21 (stereo not drawn)	TTR transcr act 18 | TTR inh HuH7 inactive | TTR act confirm inactive
COc1ccc(NC(=O)CC2SC(N3CCCC3)=NC2=O)cc1Cl (stereo not drawn)	none
Cc1cccc(Cn2c(N(C)Cc3ccccc3)nc3c2c(=O)[nH]c(=O)n3C)c1	none
COc1ccc(C(=O)Nc2cccc([N+](=O)[O-])c2)cc1Br	TTR transcr act 15 | TTR inh HuH7 inactive | TTR act confirm inactive
Oc1[nH]c2ccccc2c1N=NC(=S)NCCc1ccccc1	none
CC(=O)C(C(C)=O)C(NC(=O)c1cccnc1)(C(F)(F)F)C(F)(F)F	none
CCCCCCn1c(=O)n2n(c1=O)[C@@H]1CN(S(=O)(=O)c3ccc(C)cc3)C[C@]1(O)[C@@H](OC(=O)NCc1ccccc1)C2	none
CCn1c(CCNC(=O)c2ccccc2Cl)n[nH]c1=S	TTR transcr act 22 | TTR inh HuH7 inactive | TTR act confirm inactive
COc1cc(OC)c2ccc(=O)oc2c1C(CC(=O)N1CCOCC1)c1ccc2c(c1)OCO2 (stereo not drawn)	TTR transcr act 14 | TTR inh HuH7 inactive | TTR act confirm inactive
Cc1cccc(N2CCN(S(=O)(=O)c3ccc4c(c3)OCCO4)CC2)c1C	none
S=C(NCc1ccccc1)C(=S)NCc1ccccc1	none
CC1(C)CC(=O)C=C(c2ccc(Oc3ccccc3)cc2)C1	none
CN(CCCC(=O)NCCc1ccccc1)S(=O)(=O)c1ccc([N+](=O)[O-])cc1	none
Nc1cc(N)cc(C(=O)Nc2ccc3c(c2)C(=O)NC3=O)c1	none
O=C(c1ccc2c(c1)OCCO2)C1CCN(C(=O)c2ccc(F)c(F)c2)CC1	none
Cc1noc(NS(=O)(=O)c2ccc(N/C=C\C(=O)c3cccc4ccccc34)cc2)c1C	none
CCc1ccc(OCCCC(=O)Nc2ccc(N3CCOCC3)cc2)cc1	none
COc1ccc(C=O)cc1OC(=O)C1(C)Cc2ccccc2C(=O)O1 (stereo not drawn)	none
COc1ccc(Cl)cc1NC(=O)c1cc(-c2ccccc2)on1	TTR transcr act 12 | TTR inh HuH7 inactive | TTR act confirm inactive
Nc1c(C(=O)c2ccc(Cl)cc2)sc2nc3c(cc12)CCC3	none
Cc1cccc(NC(=O)CCCCCN2C(=O)[C@@H]3Cc4ccccc4CN3C2=O)c1	TTR transcr act 14 | TTR inh HuH7 inactive | TTR act confirm inactive
O=C(Nc1ccc(-n2cccn2)cc1)C1CCN(Cc2ccccn2)CC1	none
CN(Nc1cccc(Cl)c1)c1cccc(Cl)c1	TTR transcr act 11 | TTR inh HuH7 inactive | TTR act confirm inactive
COc1ccc(/C=N/OCc2ccc(Br)cc2)c(OC)c1	none
Cc1ccccc1Cn1cc(COC(=O)N(C)Cc2ccccc2)nn1	TTR transcr act 12 | TTR inh HuH7 18 | TTR act confirm inactive
COc1ccc(NC(=O)c2cc(C)on2)cc1	TTR transcr act 13 | TTR inh HuH7 inactive | TTR act confirm inactive
COc1ccc(CN2CCN(CC3CC3)CC2CCO)cc1C (stereo not drawn)	none
O=C1OC(Cc2ccncc2)C(O)=C1C1=NCCCN1 (stereo not drawn)	none
CC1CCN(CC(=O)Nc2ccc(C(=O)N3CCCCC3)cc2)CC1	none
COc1ccc(-c2n[nH]c(=S)n2Cc2ccccc2)cc1OC	none
COc1cc(C(=O)N2CCN(C(=O)c3ccco3)CC2)cc(OC)c1OC	none
CCCN1C(=O)C(O)(CC(=O)c2cccc(OC)c2)c2ccccc21 (stereo not drawn)	none
CCCCNC(=O)C1(C)CCC(=O)N1CCOC (stereo not drawn)	TTR transcr act 13 | TTR inh HuH7 inactive | TTR act confirm inactive
O=C(COC(=O)CNC(=O)c1ccccc1F)Nc1nnc(-c2ccccc2)o1	none
Cc1ccc(CC(=O)NC(C)CCc2ccccc2)cc1 (stereo not drawn)	none
C/C(=N/NC(=O)Cc1c(C)[nH][nH]c1=O)c1ccc(O)cc1	none
Cc1ccccc1NC(=O)CCCCCN1C(=O)[C@@H]2Cc3ccccc3CN2C1=O	none
CCN1C(=O)N(c2cccc3ccccc23)C(C)=CC1(C)C	TTR transcr act 28 | TTR inh HuH7 inactive | TTR act confirm inactive
COc1cc(CNC(=O)c2cc(-c3ccc(F)cc3C)n[nH]2)cc(OC)c1	none
CC(=O)c1ccc(NC(=O)CCc2c(C)nn(-c3ccc(N4CCOCC4)nn3)c2C)cc1	none
COc1cc(/C(C)=N/NC(=O)Cc2c(C)[nH][nH]c2=O)ccc1O	TTR transcr act 14 | TTR inh HuH7 inactive | TTR act confirm inactive
Cc1ccc(CNc2nc3ccccc3n2C)o1	none
O=C(NCCc1ccccc1)OCc1cn(Cc2ccccc2F)nn1	TTR transcr act 20 | TTR inh HuH7 inactive | TTR act confirm inactive
Cc1cn(S(=O)(=O)c2ccc(Cl)cc2)c(C)n1	none
COc1cccc(Cn2cc(COC(=O)N(C)Cc3ccccc3)nn2)c1	none
C=CC(=O)N1C/C=C\C(c2ccc(OC)cc2)N(Cc2ccc(F)cc2)C(=O)C1 (stereo not drawn)	none
CCOC(=O)c1sc(NC(NC(=O)c2ccco2)(C(=O)OC)C(F)(F)F)nc1C (stereo not drawn)	none
Cc1cc(C(=O)OCC(=O)N2CCOCC2)c(C)n1-c1ccccc1	none
CCCCNS(=O)(=O)c1ccc2c(c1)oc(=O)n2CC(=O)OCC	none
COCCNC(=O)C(c1ccc(F)cc1)N(CC1CCCO1)C(=O)CCC(=O)Nc1ccccn1 (stereo not drawn)	none
c1cncc(-c2nnc(SCc3cccc4ccccc34)o2)c1	none
CCOC(=O)c1c(C)[nH]c(C)c1C(=O)COC(=O)c1sccc1C	TTR transcr act 11 | TTR inh HuH7 inactive | TTR act confirm inactive
CC(C)[C@@H]1Cc2[nH]c(=S)[nH]c(=O)c2[C@H](C)O1	none
Cc1ccc(SCc2nc(N)nc(Nc3ccccc3C)n2)c(C)c1	TTR transcr act 32.1 | TTR inh HuH7 inactive | TTR act confirm inactive
Cc1ccc(/C([O-])=C(/C(=S)NCCN2CCOCC2)[n+]2ccccc2)cc1[N+](=O)[O-]	none
Cc1ccc(S(=O)(=O)N/N=C/c2cccc(OC3CSC3)c2)cc1	none
Cc1cc(=O)oc2cc(OCC#N)ccc12	none
